Screens from PubChem BioAssay.
IMPase Li inh = qHTS Assay for Identifying the Cell-Membrane Permeable IMPase Inhibitors: Potentiation with Lithium; CHO-M1 cells, IP1 TR-FRET (IP-One), carbachol + lithium; AID 1457, 2008; Potency, µM (titrated, usually from 59.4 µM), for inactives: top-dose activity, negative = IMPase inhibition, usual class: inhibitors; actives 0.35% (n = 210,000);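 further: IP1 builds up when IMPase is blocked and the TR-FRET signal falls; plate controls were basal vehicle for no effect and high inhibitor control for full effect; nearly all actives have a fitted effect of over 50% in size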
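Readout is a homogeneous TR-FRET IP1 immunoassay (Ex 320, Em 665 and 620), where raised cytosolic IP1 lowers signal. Cells were CHO-M1 treated 30 min at 37C with test compounds plus a little lithium; AC50 values came from Hill-equation fitting.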
Epigenetic reg = Quantitative High-Throughput Screen for Regulators of Epigenetic Control; murine LDR cells, GFP reporter derepression, 30 h; Potency, µM (doses to about 53.9 µM), without a hit: at the top dose GFP activation, usual class: activators; actives 0.2% (n = 280,000); further: % of control where 0% means no effect; nearly all actives have a fitted effect of over 60% in size
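Derepression of a silenced CMV-GFP reporter in murine LDR cells is scored by enumerating GFP-positive cells with a laser-scanning microplate cytometer after 30 hours of treatment at 37 C.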
Sfp inh = qHTS Assay for Inhibitors of Bacillus subtilis Sfp phosphopantetheinyl transferase (PPTase); Biochemical Sfp PPTase activity, qHTS; Potency, µM, inactives show largest response in the series, negative = inhibition, most hits filed as inhibitors; actives 3.5% (n = 310,000); AID 1490, 2009;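 further: the enzyme is Sfp with the accession as filed and its product quenches rhodamine fluorescence; 0% = enzyme reaction without inhibitor and -100% = no enzyme wells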
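Fluorescence-quenching assay with 15 nM Sfp, 5 uM rhodamine-CoA and 12.5 uM BHQ-2-labelled ybbR peptide in pH 7.6 Hepes/MgCl2 buffer. Enzyme was pre-incubated with compound for 15 min at room temperature. Rate was taken from the 30-min fluorescence change (525/598 nm).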
JMJD2E inh = qHTS Assay for Inhibitors of Human Jumonji Domain Containing 2E (JMJD2E); Potency, µM (series often up to 57.1 µM), for inactives: at the top dose activity change, negative = inhibition, hits mostly inhibitors; AID 2147, 2009; actives 1.6% (n = 230,000); JMJD2E catalytic domain, FDH-coupled NADH fluorescence (FDH is formaldehyde dehydrogenase); Lysine-specific demethylase 4E (Homo sapiens), B2RXH2; active means well fitted inhibition curve with a large enough effect, not every such curve was filed as active; inconclusive means small, poorly fitted or top-dose-only effect, or another doubt; inactive means no such curve, though single readings can be large or run the other way;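 further: 0% = wells with enzyme and -100% = buffer wells without enzyme; nearly all actives have a fitted effect of over 50% in size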
NPSR antagonist = qHTS Assay for Antagonists of the Neuropeptide S Receptor: cAMP Signal Transduction | CHO-NPSR cells, cAMP TR-FRET, antagonist mode | AID 1461, 2008 | actives 1% (n = 220,000) | Potency, µM (titrated, usually from 38.3 µM), inactives show top-dose activity change, negative = inhibition, most hits filed as inhibitors; further: on the % scale 0 is the no-effect control and ±100 the full control effect; nearly all actives have a fitted effect of over 50% in size
Target sequence (Q6W5P4 whole entry, looked up): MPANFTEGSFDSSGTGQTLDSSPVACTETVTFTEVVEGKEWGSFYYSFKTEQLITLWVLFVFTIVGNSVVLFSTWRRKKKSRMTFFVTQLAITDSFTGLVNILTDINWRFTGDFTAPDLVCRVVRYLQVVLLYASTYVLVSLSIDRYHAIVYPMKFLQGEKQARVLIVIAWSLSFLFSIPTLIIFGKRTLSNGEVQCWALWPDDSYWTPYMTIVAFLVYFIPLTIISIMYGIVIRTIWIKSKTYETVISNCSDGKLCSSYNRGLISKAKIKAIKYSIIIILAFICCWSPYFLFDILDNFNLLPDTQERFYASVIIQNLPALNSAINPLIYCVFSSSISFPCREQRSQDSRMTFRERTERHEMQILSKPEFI
KAT2A inh = qHTS Assay for Inhibitors of GCN5L2; Histone acetyltransferase KAT2A (Homo sapiens), Q92830; GCN5L2 HAT assay, ThioGlo1 CoA-SH fluorescence; Potency, µM (titrated, usually from 58.9 µM), without a hit: top-dose activity change, negative = inhibition, usual class: inhibitors; actives 0.21% (n = 390,000); further: on the % scale 0 is the no-effect control and ±100 the full control effect
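qHTS, 1536-well. 20nM enzyme, pH 7.5 HEPES/EDTA/Tween-20 buffer; 15 min compound preinc., RT. Start: 75uM H3(1-25), 70uM AcCoA, 50uM ThioGlo1. Read Ex340/Em540 at t=0 (autofluorescence flag) and t=20 min.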
Active calls of the source: *; u = inconclusive; x = not tested or not shown; [ ] = another dose, or the depositor's remark. A selection: hits, their analogues and other compounds. The true share with any hit is near 3.6%. Unless noted, the call rests on the fitted dose curve; in most records, active means well fitted curve in the direction sought with a large enough effect; inconclusive means small, poorly fitted or top-dose-only effect, or another doubt; inactive means no such curve, though single readings can be large; an effect the other way counts as inactive or inconclusive. Potency means the concentration at half of the fitted maximal effect.

SMILES	IMPase Li inh	Epigenetic reg	Sfp inh	JMJD2E inh	NPSR antagonist	KAT2A inh
CC1CCCCC1NC(=O)COC(=O)c1ccc(S(=O)(=O)NCc2ccco2)cc1 (centres undefined)	21.2%[38.3 µM]	-5.6%	-4.2%	-0.6%	-10.3%[46.1 µM]	-13.2%
Oc1c(C(c2cccs2)N2CCN(c3ccccc3)CC2)ccc2cccnc12 (centres undefined)	-6.5%[38.3 µM]	0.7%	39.8µM*	7.94µM*	15.8µM*	x
COc1cc(/C=C2\SC(=O)NC2=O)ccc1Oc1ccc([N+](=O)[O-])cc1[N+](=O)[O-]	13.6%	-0.6%	56.2µM*	-5.6%	10µM*	-25.7%
O=C(CCC(=O)Nc1ccc(F)cc1)N/N=C/c1cc([N+](=O)[O-])ccc1O	-1.6%	-1.5%	3.7%	7.08µM*	-14.8%	-1.5%
Cc1cc(/C=C2\NC(=O)N(Cc3ccc(Cl)cc3)C2=O)c(C)n1C	0.7%	-0.9%	0.3%	-2.9%	-7.4%	5.5%
N#CC1=C(SCC(=O)c2ccc(Cl)cc2)NC2=C(C(=O)CCC2)C1c1ccco1 (centres undefined)	15.7%[38.3 µM]	-1.2%	44.7µM*	-3.6%	-19.0%[46.1 µM]	-1.7%
COc1ccc2c(c1)C(=O)[C@@H](OC(=O)NS(=O)(=O)c1ccc(C)cc1)[C@H](c1ccc(OC)c(Br)c1)O2	12.2%	-1.1%	-5.0%	-8.9%	x	x
COC(=O)C(C(=O)OC)C(Cc1cc(F)cc(F)c1F)NC=O (centres undefined)	22.0%	-1.1%	-8.5%	12.4%	x	x
CNC(=O)c1cc2c(cn1)[nH]c1ccccc12	8.4%	-1.2%	27.6%	u	-11.7%[46.1 µM]	-8.7%
Cc1ccc(NC(=O)CN2C(=O)S/C(=C/c3ccc(-c4cc(C(=O)O)ccc4C)o3)C2=O)cc1C	39.0%[38.3 µM]	0.0%	56.2µM*	u	-9.8%[46.1 µM]	-20.5%
CCOCCCn1c(=S)[nH]c2cc(C(=O)N3CCOCC3)ccc2c1=O	14.3%[38.3 µM]	-1.8%	79.4µM*	4.2%	-8.3%[46.1 µM]	-1.5%
CCOC(=O)c1c(-c2ccc(C)o2)csc1N	-16.7%[38.3 µM]	-0.6%	u	-5.7%	-14.6%[46.1 µM]	-8.2%
CCOC(=O)c1c(C)n(C)c2ccc(OC(=O)c3ccc([N+](=O)[O-])cc3)cc12	2.6%	-0.9%	8.3%	-2.0%	19.5%	8.91µM*
Oc1cccc(/C=N/c2c(-c3ccco3)nc3ccccn23)c1	12.6µM*	-2.4%	u	u	10µM*	-2.0%
S=c1[nH]nc(COc2ccccc2)n1/N=C/C=C/c1ccco1	x	0.8%	56.2µM*	u	u	-28.7%
O=C(Nc1ccc2ccccc2c1)C(=O)C1C(=O)Nc2ccccc21 (centres undefined)	x	1.2%	-12.1%	8.91µM*	24.3%	-12.5%
O=[N+]([O-])c1cc2oc3c(c2c(C=NCc2ccncc2)c1O)CCCC3	3.1%	0.0%	u	28.2µM*	-49.3%	-19.2%
CS(=O)(=O)N1CCc2cc(-c3csc(NCC4CCCO4)n3)ccc21 (centres undefined)	-2.3%[38.3 µM]	-0.3%	50.1µM*	-19.2%	-17.0%[46.1 µM]	-8.7%
Cc1ccc(C(=O)N/C(=C\c2ccc(-c3ccccc3[N+](=O)[O-])o2)C(=O)NCCN(C)C)cc1	x	x	39.8µM*	x	x	-12.3%
CC(=O)OC[C@@H]1O[C@@H](O/N=C2/C[C@@H](O)[C@@H](O)[C@@H]3[C@@H]4C(=O)N(Cc5ccccc5)C(=O)[C@H]4CC[C@H]23)[C@H](OC(C)=O)[C@H](OC(C)=O)[C@@H]1OC(C)=O	x	-1.6%[10.1 µM]	u	x	x	x
COc1cccc(N2CCN(c3cnc4ccccc4n3)CC2)c1	35.8%	-3.3%	79.4µM*	-16.8%	-22.6%	-17.2%
